Results as given in PubChem BioAssay (NCI).
This is part of a sample that, as a whole, favours compounds with a hit. Of some 83,000 tested, about 20% had one in any assay.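 Activity criterion: percent growth below 10, measured after cells in 96-well plates were exposed to a single compound concentration for 48 hours.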 Active and inactive are the calls of the source.

Key:
Experiment in all cases: NCI-60 one-dose screen, 48 h (100 = growth as untreated, 0 = no growth, -100 = all killed)
Settings in all cases: 10 µM unless noted
SR leukemia = tested on: SR leukemia
RPMI-8226 leukemia = tested on: RPMI-8226 leukemia
OVCAR-8 ovarian = tested on: OVCAR-8 ovarian
OVCAR-5 ovarian = tested on: OVCAR-5 ovarian
OVCAR-4 ovarian = tested on: OVCAR-4 ovarian
SK-OV-3 ovarian = tested on: SK-OV-3 ovarian
IGROV1 ovarian = tested on: IGROV1 ovarian
OVCAR-3 ovarian = tested on: OVCAR-3 ovarian
HS 578T breast = tested on: HS 578T breast
NCI/ADR-RES ovarian = tested on: NCI/ADR-RES ovarian
T-47D breast = tested on: T-47D breast
BT-549 breast = tested on: BT-549 breast
MDA-MB-435 melanoma = tested on: MDA-MB-435 melanoma
SW-620 colon = tested on: SW-620 colon
MCF7 breast = tested on: MCF7 breast
HCT-116 colon = tested on: HCT-116 colon
HCC-2998 colon = tested on: HCC-2998 colon
KM12 colon = tested on: KM12 colon

Measured: growth

N#CSCC1CC(O)(c2ccccc2)CC(c2ccc(F)cc2)O1 (stereo unspecified)
active: SR leukemia -29.6% | RPMI-8226 leukemia -22.4% | OVCAR-3 ovarian -79.3% | HS 578T breast -22.7% | NCI/ADR-RES ovarian -3.67% | BT-549 breast -9.66% | MDA-MB-435 melanoma 0.665% | SW-620 colon -58.8% | MCF7 breast -17% | HCT-116 colon -60.4% | KM12 colon -49.3%
inactive: OVCAR-8 ovarian 10.3% | OVCAR-5 ovarian 85.6% | OVCAR-4 ovarian 26.1% | SK-OV-3 ovarian 52.7% | IGROV1 ovarian 51.1% | T-47D breast 12.5% | HCC-2998 colon 72%

CC(C)Cn1cnc2c(=O)[nH]c(N)nc21
inactive: SR leukemia 90.3% | RPMI-8226 leukemia 104% | OVCAR-8 ovarian 97% | OVCAR-5 ovarian 110% | OVCAR-4 ovarian 103% | SK-OV-3 ovarian 78% | IGROV1 ovarian 104% | OVCAR-3 ovarian 109% | HS 578T breast 106% | NCI/ADR-RES ovarian 105% | T-47D breast 85.3% | BT-549 breast 98.5% | MDA-MB-435 melanoma 109% | SW-620 colon 106% | MCF7 breast 86.7% | HCT-116 colon 101% | HCC-2998 colon 104% | KM12 colon 106%

O=C(Nc1cccc(Cl)c1)Nc1cccc(Cn2c(=O)[nH]c3ccc(Oc4ncccn4)cc3c2=O)c1
inactive: SR leukemia 21.4% | RPMI-8226 leukemia 25.3% | OVCAR-8 ovarian 37.4% | OVCAR-5 ovarian 81.7% | OVCAR-4 ovarian 13.3% | SK-OV-3 ovarian 70.7% | IGROV1 ovarian 62% | OVCAR-3 ovarian 33.5% | HS 578T breast 51.8% | NCI/ADR-RES ovarian 95.5% | T-47D breast 16.3% | BT-549 breast 48% | MDA-MB-435 melanoma 42.6% | SW-620 colon 72.3% | MCF7 breast 35.8% | HCT-116 colon 22.9% | HCC-2998 colon 69.7% | KM12 colon 29.5%

COc1ccc(C(=O)C/C(=C\c2ccc(Cl)cc2)C(=O)NCc2ccccc2)cc1
inactive: SR leukemia 60.3% | RPMI-8226 leukemia 75.7% | OVCAR-8 ovarian 82.3% | OVCAR-5 ovarian 99.5% | OVCAR-4 ovarian 105% | SK-OV-3 ovarian 79.3% | IGROV1 ovarian 86.3% | OVCAR-3 ovarian 100% | HS 578T breast 86.4% | NCI/ADR-RES ovarian 89.1% | T-47D breast 65.3% | BT-549 breast 110% | MDA-MB-435 melanoma 68.8% | SW-620 colon 98.2% | MCF7 breast 86.1% | HCT-116 colon 82.5% | HCC-2998 colon 93.1% | KM12 colon 99.7%

NS(=O)(=O)c1ccc(N=Nc2c(O)n(Cc3ccccc3)c3ccc(Cl)cc23)cc1
inactive: SR leukemia 60.2% | RPMI-8226 leukemia 90.7% | OVCAR-8 ovarian 65.1% | OVCAR-5 ovarian 86.8% | OVCAR-4 ovarian 28.7% | SK-OV-3 ovarian 74.3% | IGROV1 ovarian 84% | OVCAR-3 ovarian 89.4% | HS 578T breast 44.8% | NCI/ADR-RES ovarian 82.5% | T-47D breast 79.4% | BT-549 breast 81.2% | MDA-MB-435 melanoma 79.4% | SW-620 colon 79.9% | MCF7 breast 75.3% | HCT-116 colon 69.3% | HCC-2998 colon 101% | KM12 colon 88.5%

C#CCOC(=O)/C=C/c1cn(-c2ccccc2)nc1-c1ccc(OC)cc1
inactive: SR leukemia 83.2% | RPMI-8226 leukemia 105% | OVCAR-8 ovarian 78.5% | OVCAR-5 ovarian 91% | OVCAR-4 ovarian 90.7% | SK-OV-3 ovarian 89.3% | IGROV1 ovarian 74% | OVCAR-3 ovarian 103% | HS 578T breast 76.9% | NCI/ADR-RES ovarian 98.4% | T-47D breast 88.3% | BT-549 breast 108% | MDA-MB-435 melanoma 107% | SW-620 colon 112% | MCF7 breast 79.1% | HCT-116 colon 74.8% | HCC-2998 colon 105% | KM12 colon 96.9%

CSc1nc2ccccc2cc1/C=C1/C=C(c2ccccc2)NC1=O
inactive: SR leukemia 27.4% | RPMI-8226 leukemia 81.9% | OVCAR-8 ovarian 82.5% | OVCAR-5 ovarian 99.5% | OVCAR-4 ovarian 84.7% | SK-OV-3 ovarian 85.1% | IGROV1 ovarian 79.4% | OVCAR-3 ovarian 71.7% | HS 578T breast 80% | NCI/ADR-RES ovarian 76.2% | T-47D breast 79.9% | BT-549 breast 77.4% | SW-620 colon 55.4% | MCF7 breast 49.8% | HCT-116 colon 56.8% | HCC-2998 colon 93.2% | KM12 colon 59.6%
active: MDA-MB-435 melanoma 3.27%

Cn1c(=O)cc2c3c(c(NCCCO)ccc31)C(=O)c1ccccc1-2
inactive: SR leukemia 13.4% | RPMI-8226 leukemia 54.6% | OVCAR-8 ovarian 33.2% | OVCAR-5 ovarian 65.6% | OVCAR-4 ovarian 47.7% | SK-OV-3 ovarian 51.6% | IGROV1 ovarian 41.8% | OVCAR-3 ovarian 54.4% | HS 578T breast 60.2% | NCI/ADR-RES ovarian 57.1% | T-47D breast 51.8% | BT-549 breast 73.6% | MDA-MB-435 melanoma 44% | SW-620 colon 32.6% | MCF7 breast 27.6% | HCT-116 colon 16.5% | HCC-2998 colon 49.1% | KM12 colon 42.7%

CN1C(=O)/C(=C\c2nc([P+](c3ccccc3)(c3ccccc3)c3ccccc3)c(N3CCOCC3)o2)SC1=S
inactive: SR leukemia 13.3% | OVCAR-8 ovarian 96.4% | OVCAR-5 ovarian 96.7% | OVCAR-4 ovarian 90.5% | SK-OV-3 ovarian 108% | OVCAR-3 ovarian 100% | HS 578T breast 90.4% | NCI/ADR-RES ovarian 90.5% | T-47D breast 79.4% | BT-549 breast 26.5% | MDA-MB-435 melanoma 60% | SW-620 colon 96.2% | MCF7 breast 85.8% | HCT-116 colon 65.4% | HCC-2998 colon 78% | KM12 colon 43.2%
active: RPMI-8226 leukemia -21.1% | IGROV1 ovarian 5.71%

Cc1ccc2c(Cn3cc(CSc4nc5ccccc5o4)nn3)cc(=O)oc2c1
inactive: SR leukemia 99.6% | RPMI-8226 leukemia 100% | OVCAR-8 ovarian 97.4% | OVCAR-5 ovarian 116% | OVCAR-4 ovarian 107% | SK-OV-3 ovarian 81% | IGROV1 ovarian 107% | OVCAR-3 ovarian 115% | HS 578T breast 107% | NCI/ADR-RES ovarian 99.3% | T-47D breast 100% | BT-549 breast 104% | MDA-MB-435 melanoma 102% | SW-620 colon 106% | MCF7 breast 100% | HCT-116 colon 104% | HCC-2998 colon 115% | KM12 colon 113%

O=C(Nn1c2c(sc1=NC1CC1)C(=O)c1ccccc1C2=O)c1cc2ccc1CCc1ccc(cc1)CC2
inactive: SR leukemia 29.4% | RPMI-8226 leukemia 19.5% | OVCAR-5 ovarian 111% | OVCAR-4 ovarian 40.5% | SK-OV-3 ovarian 59.1% | IGROV1 ovarian 34.6% | HS 578T breast 46.2% | NCI/ADR-RES ovarian 17.8% | T-47D breast 20.4% | BT-549 breast 37.2% | SW-620 colon 18.3% | MCF7 breast 11.5% | HCC-2998 colon 61.4% | KM12 colon 35.2%
active: OVCAR-8 ovarian 3.79% | OVCAR-3 ovarian 1.11% | MDA-MB-435 melanoma -93.2% | HCT-116 colon -9.1%

Cc1c(O)cc(-c2cnc(Nc3ccccc3)s2)c(O)c1C
inactive: SR leukemia 87.4% | RPMI-8226 leukemia 82.5% | OVCAR-8 ovarian 94% | OVCAR-5 ovarian 111% | OVCAR-4 ovarian 84.8% | SK-OV-3 ovarian 94.5% | IGROV1 ovarian 79.2% | OVCAR-3 ovarian 102% | HS 578T breast 87.5% | NCI/ADR-RES ovarian 96.5% | T-47D breast 68.6% | BT-549 breast 91.8% | MDA-MB-435 melanoma 101% | SW-620 colon 104% | MCF7 breast 82.2% | HCT-116 colon 97.8% | HCC-2998 colon 118% | KM12 colon 95.9%

CCc1ccccc1-n1c(-c2ccc(OC)cc2)cc(-c2ccc(OC)cc2)c(C#N)c1=O
inactive: SR leukemia 98.4% | RPMI-8226 leukemia 105% | OVCAR-8 ovarian 41.7% | OVCAR-5 ovarian 92.7% | OVCAR-4 ovarian 85.9% | SK-OV-3 ovarian 54% | IGROV1 ovarian 85.5% | OVCAR-3 ovarian 82.2% | HS 578T breast 17.9% | NCI/ADR-RES ovarian 72.4% | T-47D breast 90.6% | BT-549 breast 101% | MDA-MB-435 melanoma 104% | SW-620 colon 93.9% | MCF7 breast 93% | HCT-116 colon 51.1% | HCC-2998 colon 97.1% | KM12 colon 92.5%

O=C(Nc1cccc(-c2ccc(N3CCOCC3)nn2)c1)Nc1cccc(C(F)(F)F)c1
active: T-47D breast 8.63%
inactive: SR leukemia 60.4% | RPMI-8226 leukemia 31.4% | OVCAR-8 ovarian 35.4% | OVCAR-5 ovarian 125% | OVCAR-4 ovarian 73.3% | SK-OV-3 ovarian 104% | IGROV1 ovarian 97.1% | OVCAR-3 ovarian 74.3% | HS 578T breast 91.6% | NCI/ADR-RES ovarian 72.2% | BT-549 breast 40.9% | MDA-MB-435 melanoma 69.7% | SW-620 colon 110% | MCF7 breast 55.3% | HCT-116 colon 68.2% | HCC-2998 colon 109% | KM12 colon 55.5%

COc1cc(C2CC(c3ccc(Nc4nc(Nc5ccc(Cl)cc5)nc(Nc5ccc(Cl)cc5)n4)cc3)=NN2C(C)=O)cc(OC)c1OC (stereo unspecified)
inactive: SR leukemia 72.7% | RPMI-8226 leukemia 32% | OVCAR-8 ovarian 107% | OVCAR-5 ovarian 92.8% | OVCAR-4 ovarian 97.3% | SK-OV-3 ovarian 126% | IGROV1 ovarian 85.7% | OVCAR-3 ovarian 105% | HS 578T breast 122% | NCI/ADR-RES ovarian 92.7% | T-47D breast 69.2% | BT-549 breast 104% | MDA-MB-435 melanoma 89.1% | SW-620 colon 106% | MCF7 breast 89% | HCT-116 colon 84.9% | HCC-2998 colon 100% | KM12 colon 106%

CCOC(=O)c1cc2c(n1C)-c1nc(NC(C)=O)sc1CCC2
inactive: SR leukemia 72.6% | RPMI-8226 leukemia 79% | OVCAR-8 ovarian 71.2% | OVCAR-5 ovarian 117% | OVCAR-4 ovarian 80.4% | SK-OV-3 ovarian 76.1% | IGROV1 ovarian 69.2% | OVCAR-3 ovarian 85.7% | HS 578T breast 60.5% | NCI/ADR-RES ovarian 85.1% | T-47D breast 51.8% | BT-549 breast 71.8% | MDA-MB-435 melanoma 98.5% | SW-620 colon 93.3% | MCF7 breast 61.6% | HCT-116 colon 75.4% | HCC-2998 colon 113% | KM12 colon 87.7%

O=C(CN1C(=O)S/C(=C\c2ccccc2)C1=O)Nc1ncc(Cc2ccccc2Cl)s1
inactive: SR leukemia 113% | RPMI-8226 leukemia 103% | OVCAR-8 ovarian 93.3% | OVCAR-5 ovarian 103% | OVCAR-4 ovarian 89.6% | SK-OV-3 ovarian 102% | IGROV1 ovarian 94.6% | OVCAR-3 ovarian 109% | HS 578T breast 102% | NCI/ADR-RES ovarian 96.2% | T-47D breast 88.1% | BT-549 breast 113% | MDA-MB-435 melanoma 93.6% | SW-620 colon 105% | MCF7 breast 92.7% | HCT-116 colon 94.5% | HCC-2998 colon 105% | KM12 colon 102%
